Values joined by “and” are separate entries in the source; they are usually repeats but may differ in a detail not shown here. Identical values can stand only once.

The test system of the experiment is HT29 sg-Ctrl (RNF43 wildtype). In words: cell viability activity relative to DMSO (negative = inhibition); higher = more viable cells (less growth inhibition). The note with it: 5 µM; 96 h. As for the experimental part:
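Broad Repurposing Library primary screen at a single dose of 5 uM. HT29 sg-Ctrl and HT29 RNF43 G659fs CRISPR-edited isogenic cells were seeded at 2500 cells/well in 384-well plates in duplicate and treated for 96 h. Viability was read by CellTiter-Glo and reported as % activity relative to DMSO, with MG132 as the positive control (negative = growth inhibition).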
As to `O=C1C=C2C=C[C@@H]3C[C@@]2(O1)[C@H]1CCCCN31`, the cell viability activity is -6.19%.

`N#Cc1cn([C@@H]2O[C@H](CO)[C@@H](O)[C@H]2O)c2ncnc(N)c12`: the cell viability activity is -89.9%.

As to `C=C1[C@@H](C)[C@H]2[C@H](Cc3ccccc3)NC(=O)[C@]23OC(=O)/C=C/[C@H](O)CCC[C@@H](C)C/C=C/[C@H]3[C@@H]1O`, the cell viability activity is -36.1%. For `CO[C@H]1C[C@H](O[C@H]2CC[C@@]3(C)[C@H](CC[C@@H]4[C@@H]3CC[C@]3(C)[C@@H](C5=CC(=O)OC5)[C@@H](OC(C)=O)C[C@]43O)C2)O[C@@H](C)[C@@H]1O` the value was -90.4%; for `CC[C@@]1(O)C(=O)OCc2c1cc1n(c2=O)Cc2cc3ccccc3nc2-1`, -91.5%; for `Oc1cc(Cl)ccc1Oc1ccc(Cl)cc1Cl`, -92.8%. For `C[C@]12CC[C@H](O)C[C@H]1CC[C@@H]1[C@@H]2C[C@@H](O)[C@]2(C)[C@@H](C3=CC(=O)OC3)CC[C@]12O` the value was -79.8%. For `CCN(CC)CCO[C@H]1CC[C@@]2(C)C(=CC[C@@H]3[C@@H]2CC[C@]2(C)C(=O)CC[C@@H]32)C1` the value was -52.8%; for `COC(=O)C[C@](O)(CCC(C)(C)O)C(=O)O[C@@H]1C(OC)=C[C@]23CCCN2CCc2cc4c(cc2[C@H]13)OCO4`, -83.6%. Consider `Oc1cccc2cccnc12`, for which the cell viability activity was -34.8%. Regarding `C[C@]12CC[C@H]3[C@@H](CC[C@]4(O)C[C@@H](O)CC[C@]34C=O)[C@@]1(O)CC[C@@H]2C1=CC(=O)OC1`, the cell viability activity was -75.5%. In the case of `C[C@@H]1O[C@@H](O[C@H]2C[C@@H](O)[C@]3(CO)[C@H]4[C@H](O)C[C@]5(C)[C@@H](C6=CC(=O)OC6)CC[C@]5(O)[C@@H]4CC[C@]3(O)C2)[C@H](O)[C@H](O)[C@H]1O`, the cell viability activity was -87.7% and -89.1%. The figure for `c1ccc2c(c1)[I+]c1ccccc1-2` is -52.1%; for `CC(C)[C@]12O[C@H]1[C@@H]1O[C@]13[C@]1(O[C@H]1C[C@H]1C4=C(CC[C@@]13C)C(=O)OC4)[C@@H]2O` it is -87.8% and -92.2%.

Turning to `C[C@@H]1O[C@@H](O[C@@H]2C=C3CC[C@@H]4[C@H](CC[C@]5(C)[C@@H](c6ccc(=O)oc6)CC[C@]45O)[C@@]3(C)CC2)[C@H](O)[C@H](O)[C@H]1O`, the cell viability activity was -87.4%. The figure for `Fc1cc(F)c2c(c1)[C@H]1C=CC[C@H]1C(c1cccnc1)N2` (stereo not given in full) is -92.9% and -73.9%; for `C=C(C)[C@H]1Cc2c(ccc3c2O[C@@H]2COc4cc(OC)c(OC)cc4[C@@H]2C3=O)O1` it is -75.8%; for `C[C@]12CC[C@H](O)C[C@H]1CC[C@@H]1[C@@H]2CC[C@]2(C)[C@@H](C3=CC(=O)OC3)CC[C@]12O` it is -86.7%. `C/C=C(\C)C(=O)N[C@@H](c1ccccc1)[C@@H](O)C(=O)O[C@H]1C[C@@]2(O)[C@@H](OC(=O)c3ccccc3)[C@@H]3[C@]4(OC(C)=O)CO[C@@H]4C[C@H](O)[C@@]3(C)C(=O)[C@H](OC(C)=O)C(=C1C)C2(C)C`: the cell viability activity is -69.3%.

Turning to `O=[N+]([O-])C=Cc1ccc2c(c1)OCO2`, the cell viability activity was -21%.

Turning to `C/C(=C\c1csc(C)n1)[C@@H]1C[C@@H]2O[C@]2(C)CCC[C@H](C)[C@H](O)[C@@H](C)C(=O)C(C)(C)[C@@H](O)CC(=O)O1`, the cell viability activity was -72.3%. For `COc1cc([C@@H]2c3cc4c(cc3[C@H](O)[C@H]3COC(=O)[C@H]23)OCO4)cc(OC)c1OC` the value was -58.2%; for `Cc1sc2c(c1C)C(c1ccc(Cl)cc1)=N[C@@H](CC(=O)Nc1ccc(O)cc1)c1nnc(C)n1-2`, -59.2%; for `COc1ccc(CCN2CCC(Nc3nc4ccccc4n3Cc3ccc(F)cc3)CC2)cc1`, -3.92%. For `COc1cc2c(c(OC)c1OC)-c1ccc(OC)c(=O)cc1[C@@H](NC(C)=O)CC2` the value was -46.1% and -57.8%; for `CC(=O)O[C@@]12CO[C@@H]1C[C@H](O)[C@@]1(C)C(=O)[C@H](O)C3=C(C)[C@@H](O)C[C@@](O)([C@@H](OC(=O)c4ccccc4)[C@H]21)C3(C)C`, -62.6%; for `CC(C)(C)c1cc(C=C(C#N)C#N)cc(C(C)(C)C)c1O`, -67.3%. The figure for `CN(C)C(=S)SSC(=S)N(C)C` is -69%. Take `CN1CCN(c2cccc3[nH]c(=O)oc23)CC1`: the cell viability activity was -54.8%. For `COc1ccc(C[C@H]2NC[C@H](O)[C@H]2OC(C)=O)cc1` the value was -95.3%; for `N#CC(C#N)=NNc1cccc(Cl)c1`, -68.2%; for `Cc1sc2c(c1C)C(c1ccc(Cl)cc1)=N[C@@H](CC(=O)OC(C)(C)C)c1nnc(C)n1-2`, -61.7%. Take `C[C@@]1(CO)[C@H](O)CC[C@@]2(C)[C@H]1CC[C@H]1C[C@@H]3C[C@@]12CC[C@]3(O)CO`: the cell viability activity was -34.1%. For `C/C(=C\c1csc(C)n1)[C@@H]1C[C@@H]2O[C@@H]2CCC[C@H](C)[C@H](O)[C@@H](C)C(=O)C(C)(C)[C@@H](O)CC(=O)O1` the value was -51.9%; for `C[C@]12O[C@H](C[C@]1(O)CO)n1c3ccccc3c3c4c(c5c6ccccc6n2c5c31)CNC4=O`, -84.6%; for `COC(=O)NC(=S)Nc1ccccc1NC(=S)NC(=O)OC`, -38.9%. As to `CC[C@@H]1/C=C/C=C/C[C@H](C)[C@H](O)[C@](C)(O)C(=O)[C@H](C)[C@@H](O)[C@H](C)C(=O)[C@H](C)[C@@H](O)[C@H](C)/C=C/C(=O)O[C@H]2[C@@H](C)[C@@H](CC1)O[C@@]1(CC[C@@H](C)[C@@H](C[C@H](C)O)O1)[C@@H]2C`, the cell viability activity is -42.2%. `O=C(C[C@H]1NCCC[C@@H]1O)Cn1cnc2cc(Br)c(Cl)cc2c1=O`: the cell viability activity is -86.5%.

For `CCCCCCCCCCCCCCCC[n+]1ccccc1`, the cell viability activity was -79.9%.

In the case of `CC(=O)O[C@H]1C[C@H](O[C@H]2[C@@H](O)C[C@H](O[C@H]3[C@@H](O)C[C@H](O[C@H]4CC[C@@]5(C)[C@H](CC[C@@H]6[C@@H]5C[C@@H](O)[C@]5(C)[C@@H](C7=CC(=O)OC7)CC[C@]65O)C4)O[C@@H]3C)O[C@@H]2C)O[C@H](C)[C@H]1O[C@@H]1O[C@H](CO)[C@@H](O)[C@H](O)[C@H]1O`, the cell viability activity was -89.1%.

Source of the values: the supplement of paper PMC9177965.
